# Experimental data: ChEMBL document CHEMBL4513141, “CO-ADD screening of NIH (USA) - Clinical Collection” (2021)
# Values joined by “and” are separate entries in the source; they are usually repeats but may differ in a detail not shown here. Equal entries are not always repeated. Entries with a potency or affinity are not part of this list.
# Experiments:
# [1] = test system: Staphylococcus aureus; conditions: Concentration 20 uM, ASSAY_TEST Inhibition of Bacterial Growth, detection method Absorption (OD600), MEDIA CAMHB, plate type 384well, NBS, CORNING #3640, time 18 hr
# [2] = test system: Escherichia coli; conditions: Concentration 20 uM, ASSAY_TEST Inhibition of Bacterial Growth, detection method Absorption (OD600), MEDIA CAMHB, plate type 384well, NBS, CORNING #3640, time 18 hr
smiles,measurement,setting,value
Nc1ccc(O)c(C(=O)O)c1 [MESALAMINE],Inhibition,[1],-19.58%
same,Inhibition,[2],3.21%
CNC(=C[N+](=O)[O-])NCCSCc1ccc(CN(C)C)o1.Cl [RANITIDINE HYDROCHLORIDE],Inhibition,[1],-17.46%
same,Inhibition,[2],4.52%
C[C@]12CCC(=O)C=C1CC[C@@H]1[C@@H]2[C@@H](O)C[C@@]2(C)[C@H]1CC[C@]2(O)C(=O)CO [HYDROCORTISONE],Inhibition,[1],7.72%
Cc1cnc(C(=O)NCCc2ccc(S(=O)(=O)NC(=O)NC3CCCCC3)cc2)cn1 [GLIPIZIDE],Inhibition,[1],13.08%
COC(=O)C1=C(C)NC(C)=C(C(=O)OCCN(C)Cc2ccccc2)C1c1cccc([N+](=O)[O-])c1.Cl (stereo not drawn) [NICARDIPINE HYDROCHLORIDE],Inhibition,[1],-1.65%
same,Inhibition,[2],2.23%
COc1ccc2cc([C@H](C)C(=O)[O-])ccc2c1.[Na+] [NAPROXEN SODIUM],Inhibition,[1],6.58%
CCCCN1CCCC1CNC(=O)c1cc(C#N)c2ccccc2c1OC (stereo not drawn) [NAFADOTRIDE],Inhibition,[1],6.62%
same,Inhibition,[2],2.47%
CC(=O)OCC(=O)[C@@]1(O)CC[C@H]2[C@@H]3CCC4=CC(=O)C=C[C@]4(C)[C@H]3[C@@H](O)C[C@@]21C [PREDNISOLONE ACETATE],Inhibition,[1],11.59%
same,Inhibition,[2],1.81%
CCOC(=O)C1(CCCCCCOc2ccc(Cl)cc2)CO1 (stereo not drawn) [rac-ETOMOXIR],Inhibition,[1],3.7%
same,Inhibition,[2],-5.87%
CCCNCC(O)COc1ccccc1C(=O)CCc1ccccc1 (stereo not drawn) [PROPAFENONE],Inhibition,[1],9.33%
same,Inhibition,[2],8.72%
CN(C)CCOC(C)(c1ccccc1)c1ccccn1.O=C(O)CCC(=O)O (stereo not drawn) [DOXYLAMINE SUCCINATE],Inhibition,[1],2.51%
same,Inhibition,[2],3.89%
CC(C)[N+]1(C)C2CCC1CC(OC(=O)C(CO)c1ccccc1)C2.[Br-] (stereo not drawn),Inhibition,[1],9.02%
CN(C)CCOC(c1ccccc1)c1ccccc1.Cl [DIPHENHYDRAMINE HYDROCHLORIDE],Inhibition,[1],-13.43%
CC1=C(C(=O)O)N2C(=O)[C@@H](NC(=O)[C@H](N)c3ccccc3)[C@H]2SC1.O [CEPHALEXIN],Inhibition,[1],-0.36%
CCN1CCC[C@H]1CNC(=O)c1c(O)c(Cl)cc(Cl)c1OC [RACLOPRIDE],Inhibition,[1],2.11%
same,Inhibition,[2],10.63%
CCOC(=O)N1CCC(=C2c3ccc(Cl)cc3CCc3cccnc32)CC1 [LORATADINE],Inhibition,[1],11.88%
CC(C)(C(=O)O)c1ccc(C(O)CCCN2CCC(C(O)(c3ccccc3)c3ccccc3)CC2)cc1.Cl (stereo not drawn) [FEXOFENADINE HYDROCHLORIDE],Inhibition,[1],11.48%
CC1(C)O[C@@H]2C[C@H]3[C@@H]4CCC5=CC(=O)C=C[C@]5(C)[C@@]4(F)[C@@H](O)C[C@]3(C)[C@]2(C(=O)CO)O1 [TRIAMCINOLONE ACETONIDE],Inhibition,[1],7.65%
same,Inhibition,[2],3.69%
CC(C)(C(=O)c1cccnc1)c1cccnc1 [METYRAPONE],Inhibition,[1],4.18%
same,Inhibition,[2],6.34%
O=C(O)CCNC(=O)c1ccc(N=Nc2ccc(O)c(C(=O)O)c2)cc1,Inhibition,[1],1.56%
same,Inhibition,[2],-1.37%
Cc1ncc([N+](=O)[O-])n1CC(O)CCl (stereo not drawn) [ORNIDAZOLE],Inhibition,[1],10.83%
same,Inhibition,[2],5.05%
Cl.OC(CCN1CCCC1)(c1ccccc1)C1CCCCC1 (stereo not drawn) [PROCYCLIDINE HYDROCHLORIDE],Inhibition,[1],17.75%
same,Inhibition,[2],-5.9%
CN(Cc1cnc2nc(N)nc(N)c2n1)c1ccc(C(=O)N[C@@H](CCC(=O)O)C(=O)O)cc1.O,Inhibition,[1],8.23%
C[C@]12C=CC(=O)C=C1CC[C@@H]1[C@@H]2[C@@H](O)C[C@@]2(C)[C@H]1CC[C@]2(O)C(=O)COC(=O)CCC(=O)[O-].[Na+] [PREDNISOLONE SODIUM SUCCINATE],Inhibition,[1],5.71%
same,Inhibition,[2],1.73%
CC(C)(C)NC(=O)[C@H]1CC[C@H]2[C@@H]3CC[C@H]4NC(=O)C=C[C@]4(C)[C@H]3CC[C@]12C [FINASTERIDE],Inhibition,[1],-0.3%
same,Inhibition,[2],-5.85%
CC(C)c1ccc2c(c1)c(SC(C)(C)C)c(CC(C)(C)C(=O)O)n2Cc1ccc(Cl)cc1,Inhibition,[1],10.09%
same,Inhibition,[2],5.68%
C[C@]12C[C@H](O)[C@H]3[C@@H](CCC4=CC(=O)CC[C@@]43C)[C@@H]1CC[C@@H]2C(=O)CO [CORTICOSTERONE],Inhibition,[1],12.8%
same,Inhibition,[2],2.35%
Cl.Nc1nc2ccc(OC(F)(F)F)cc2s1,Inhibition,[1],13.98%
same,Inhibition,[2],2.43%
CCCc1cc(=O)[nH]c(=S)[nH]1 [PROPYLTHIOURACIL],Inhibition,[1],17.4%
same,Inhibition,[2],8.71%
O=C1c2c(O)cc(O)cc2O[C@H](c2ccc(O)c(O)c2)[C@@H]1O,Inhibition,[1],15.43%
same,Inhibition,[2],-4.02%
CC(=O)Nc1nnc(S(N)(=O)=O)s1 [ACETAZOLAMIDE],Inhibition,[1],15.7%
same,Inhibition,[2],-1.89%
CCCNC(C)C(=O)Nc1ccccc1C.Cl (stereo not drawn) [PRILOCAINE HYDROCHLORIDE],Inhibition,[1],16.77%
same,Inhibition,[2],4.99%
CCN(CC)CCOc1ccc(C(=C(Cl)c2ccccc2)c2ccccc2)cc1.O=C(O)CC(O)(CC(=O)O)C(=O)O [CLOMIPHENE CITRATE],Inhibition,[1],43.2%
same,Inhibition,[2],2.4%
Cc1nc2n(c(=O)c1CCN1CCC(c3noc4cc(F)ccc34)CC1)CCCC2 [RISPERIDONE],Inhibition,[1],4.53%
same,Inhibition,[2],2.58%
CC(=O)O[C@]1(C(C)=O)CC[C@H]2[C@@H]3C[C@H](C)C4=CC(=O)CC[C@]4(C)[C@H]3CC[C@@]21C [MEDROXYPROGESTERONE ACETATE],Inhibition,[1],10.39%
same,Inhibition,[2],2%
C=C1/C(=C\C=C2/CCC[C@]3(C)[C@@H]([C@H](C)/C=C/[C@@H](O)C4CC4)CC[C@@H]23)C[C@@H](O)C[C@@H]1O [CALCIPOTRIENE],Inhibition,[1],9.78%
same,Inhibition,[2],4.8%
CC[C@H]1OC(=O)[C@H](C)C(=O)[C@H](C)[C@@H](O[C@@H]2O[C@H](C)C[C@H](N(C)C)[C@H]2O)[C@](C)(OC)C[C@@H](C)C(=O)[C@H](C)[C@@H]2N(CCCCn3cnc(-c4cccnc4)c3)C(=O)O[C@@]21C,Inhibition,[1],4.38%
same,Inhibition,[2],4.81%
COC(=O)C1=C(C)NC(C)=C(C(=O)OCC(C)C)C1c1ccccc1[N+](=O)[O-] (stereo not drawn) [NISOLDIPINE],Inhibition,[1],10.19%
same,Inhibition,[2],14.24%
CC(CCCCC(=O)Nc1ccc(C(F)(F)F)cc1)NCCc1c[nH]cn1.O=C(O)/C=C\C(=O)O.O=C(O)/C=C\C(=O)O (stereo not drawn),Inhibition,[1],7.23%
same,Inhibition,[2],3.85%
COc1ccccc1OCCNCC(O)COc1cccc2[nH]c3ccccc3c12 (stereo not drawn) [CARVEDILOL],Inhibition,[1],10.39%
same,Inhibition,[2],6.44%
COc1cc(C(=O)NC2CCCNC2)cc(OC)c1OC (stereo not drawn) [TROXIPIDE],Inhibition,[1],21.18%
same,Inhibition,[2],2.83%
Cc1[nH]c(=O)c(C#N)cc1-c1ccncc1 [MILRINONE],Inhibition,[1],14.68%
same,Inhibition,[2],-0.64%
CCCCNC(=O)NS(=O)(=O)c1ccc(C)cc1 [TOLBUTAMIDE],Inhibition,[1],4.92%
same,Inhibition,[2],0.97%
Cl.O=c1n(CCCN2CCN(c3cccc(Cl)c3)CC2)nc2ccccn12 [TRAZODONE HYDROCHLORIDE],Inhibition,[1],11.44%
same,Inhibition,[2],0.18%
C[C@H]1[C@@H](OC(=O)CCC(=O)O)O[C@@H]2O[C@@]3(C)CC[C@H]4[C@H](C)CC[C@@H]1[C@@]24OO3,Inhibition,[1],-17.43%
same,Inhibition,[2],12.24%
C[C@@H]1C[C@H]2[C@@H]3CCC4=CC(=O)C=C[C@]4(C)[C@@]3(F)[C@@H](O)C[C@]2(C)[C@H]1C(=O)CO [DESOXIMETASONE],Inhibition,[1],0.95%
same,Inhibition,[2],7.14%
CSc1nc2cc(Cl)c(Oc3cccc(Cl)c3Cl)cc2[nH]1 [TRICLABENDAZOLE],Inhibition,[1],7.06%
same,Inhibition,[2],-5.3%
NNC(=O)c1ccncc1 [ISONIAZID],Inhibition,[1],8.75%
same,Inhibition,[2],0.87%
C[C@H](CS)C(=O)N1CCC[C@H]1C(=O)O [CAPTOPRIL],Inhibition,[1],-7.06%
same,Inhibition,[2],4.92%
CCC(=O)O[C@]1(C(=O)SCF)[C@H](C)C[C@H]2[C@@H]3C[C@H](F)C4=CC(=O)C=C[C@]4(C)[C@@]3(F)[C@@H](O)C[C@@]21C [FLUTICASONE PROPIONATE],Inhibition,[1],-21.58%
same,Inhibition,[2],6.95%
CC(Cc1ccccc1)(NC(=O)CN)c1ccccc1.Cl (stereo not drawn) [REMACEMIDE HYDROCHLORIDE],Inhibition,[1],12.25%
same,Inhibition,[2],-0.35%
CNC(=C[N+](=O)[O-])NCCSCc1csc(CN(C)C)n1 [NIZATIDINE],Inhibition,[1],11.02%
same,Inhibition,[2],4.27%
CCCCC(=O)O[C@H]1CC[C@H]2[C@@H]3CCc4cc(O)ccc4[C@H]3CC[C@]12C [ESTRADIOL VALERATE],Inhibition,[1],3.82%
same,Inhibition,[2],3.72%
C[C@@H]1C[C@H]2[C@@H]3CCC4=CC(=O)C=C[C@]4(C)[C@@]3(F)[C@@H](O)C[C@]2(C)[C@@]1(O)C(=O)CO [DEXAMETHASONE],Inhibition,[1]; 20 µM,-14.23% and -13.77%
same,Inhibition,[2]; 20 µM,5.83% and 4.46%
CC(C)(C)NC[C@H](O)COc1nsnc1N1CCOCC1.O=C(O)/C=C\C(=O)O [TIMOLOL MALEATE],Inhibition,[1],2.99%
same,Inhibition,[2],1.71%
CCC(=O)O[C@]1(C(=O)CCl)[C@@H](C)C[C@H]2[C@@H]3CCC4=CC(=O)C=C[C@]4(C)[C@@]3(F)[C@@H](O)C[C@@]21C [CLOBETASOL PROPIONATE],Inhibition,[1],-12.08%
same,Inhibition,[2],-1.37%
